GLP-1R agonist – GLP-1 receptor (human) agonism. P43220. HEK293 GLP-1R CRE-luciferase, luminescence, 4-6 h; cells express a hypersensitive GLP-1R form. Potency, µM (doses to about 45.6 µM), without a hit: top-dose activation, hits mostly activators. 0.007% of 380,000 active. AID 624172; note: % of control where 0% means no effect
Target sequence (P43220 whole entry, looked up): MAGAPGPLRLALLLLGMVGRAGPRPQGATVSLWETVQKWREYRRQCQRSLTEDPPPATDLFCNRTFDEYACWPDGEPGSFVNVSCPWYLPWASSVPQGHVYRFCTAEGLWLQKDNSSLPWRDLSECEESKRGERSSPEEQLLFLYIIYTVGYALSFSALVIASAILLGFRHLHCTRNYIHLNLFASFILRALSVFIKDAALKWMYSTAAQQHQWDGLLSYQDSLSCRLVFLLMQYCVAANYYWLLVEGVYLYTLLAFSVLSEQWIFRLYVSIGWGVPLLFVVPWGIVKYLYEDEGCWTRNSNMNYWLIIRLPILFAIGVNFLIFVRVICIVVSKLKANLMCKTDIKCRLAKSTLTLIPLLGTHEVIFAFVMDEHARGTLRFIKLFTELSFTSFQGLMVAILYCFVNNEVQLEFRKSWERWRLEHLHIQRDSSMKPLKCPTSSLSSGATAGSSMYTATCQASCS
GLP-1R inv ag – GLP-1 receptor (human) inverse agonism | P43220 | HEK293 GLP-1R CRE-luciferase, luminescence, 24 h; GLP-1R form is constitutively active | Potency, µM (highest dose often 38.3 µM), inactives show top-dose activity change, negative = inhibition, hits mostly inhibitors | 1.6% of 410,000 active | AID 624417; note: % is set by controls: 0 for no effect and ±100 for the full control effect; nearly all actives have a fitted effect of over 55% in size
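HEK293 cells stably co-expressing constitutively active GLP-1R and a cAMP-responsive luciferase reporter were seeded in DMEM with 10% Nu serum, given compounds after 12 h, and incubated 24 h at 37 deg C. Luminescence was then read.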
RORg inh – inhibitors of mouse ROR gamma transcriptional activity | P51450 | Drosophila S2 Gal4-RORgamma UAS-luciferase reporter, 20 h | Potency, µM (top dose mostly 53.6 µM), for the others: at the top dose activity change, negative = inhibition, most hits filed as inhibitors | 5.4% of 310,000 active; note: % is set by controls: 0 for no effect and ±100 for the full control effect; nearly all actives have a fitted effect of over 60% in size
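Luminescence from a UAS-regulated Photinus luciferase reporter in stably transfected Drosophila Schneider cells is measured; decreased signal marks ROR gamma inhibition. Fusion expression is induced by 700 uM copper sulfate for 20 hr.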
GLP1R cytotox – cytotoxicity counter-screen for GLP-1 receptor inverse agonists | AID 624418 | 0.13% of 410,000 active | HEK293 cAMP-luciferase reporter cells, luminescence, 24 h | Potency, µM (top dose mostly 38.3 µM), without a hit: top-dose activity change, negative = inhibition, most hits filed as inhibitors;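 note: loss of luciferase light is scored as toxicity; % is set by controls: 0 for no effect and ±100 for the full control effect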
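Compound-treated cells are incubated 24 hr at 37 deg C under 5% CO2 after a 12 hour attachment period, then luciferase detection reagent is added and luminescence is measured following 12 min at room temperature; lowered signal indicates toxicity.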
VP16 counter – Gal4-VP16 reporter inhibition counter-screen; Drosophila S2 Gal4-VP16 UAS-luciferase, luminescence, 20 h; Potency, µM (doses to about 53.6 µM), inactives show at the top dose activity, negative = inhibition, most hits filed as inhibitors; 3.5% of 310,000 active; AID 2546;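 note: Gal4-VP16 expression switched on by copper sulfate through the metallothionein promoter; % is set by controls: 0 for no effect and ±100 for the full control effect; nearly all actives have a fitted effect of over 50% in size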
Numbers without * were called inactive; ? = inconclusive; / = no result shown; ! = not confirmed by another sample; [ ] = remark or other dose. Rows were chosen to be rich in hits. Some 5.9% of all compounds tested hit in one or more screens of this group. Calls come from the whole dose curve; as a rule, active = well fitted curve in the direction sought with a large enough effect; inconclusive = small, poorly fitted or top-dose-only effect, or another doubt; inactive = no such curve, though single readings can be large; an effect the other way counts as inactive or inconclusive. Potency is the fitted concentration of half-maximal effect.

SMILES	GLP-1R agonist	GLP-1R inv ag	RORg inh	GLP1R cytotox	VP16 counter
CCN1CCCc2cc(CN(CCN3CCOCC3)C(=S)Nc3cccc(C)c3)ccc21	6.4%	?	6.31µM*	-4.6%	-2.5%[10 µM]
CCN1C(C(=O)c2ccccc2)=C(OC(=O)c2ccccc2OC)c2ccccc2S1(=O)=O	/	10µM*	/	?	/
O=C(N/N=C/c1ccc(Sc2ccccn2)o1)c1cccc([N+](=O)[O-])c1	-4.0%	5.6%	3.98µM*	-14.1%	11.2µM*
CC(C)COc1ccc(Cc2cnc(N)nc2N)cc1	8.8%	?	-4.2%	-31.2%	-0.1%
CC(C)(C)Nc1nc(NN)nc(NC(C)(C)C)n1	-14.9%	?	7.08µM*	?	20µM*
CCCCCN=Cc1c(C)[nH]n(-c2nc3ccccc3s2)c1=O	-17.5%	-4.3%	10µM*	-27.0%	?
CCN(CC)c1cc(C(F)(F)F)nc(-c2ccccn2)n1	7.4%	?	2.51µM*	?	11.2µM*
CCC(C)(C)C1CCc2c(sc(N)c2C(N)=O)C1 (centres undefined)	-1.3%	6.7%	?	4.6%	?
O=C(Nc1cccc(Cl)c1)C1C2CCC3C(CCC21)C3(Cl)Cl (centres undefined)	-9.0%	5.62µM*	?	-35.2%	?
O=C(Nc1ccc(N2CCCCCC2)cc1)c1ccccc1Cl	16.8%	?	18.2%	?	6.5%
COc1ccc(C/C(C)=N/NC(=S)Nc2ccc(C)c(C)c2)cc1	-5.2%	-11.6%	?	?	10µM*
Cc1ccc(C)c(N2CCN(Cc3csc(C)c3)CC2)c1	/	?	/	-3.1%	/
CCCc1c(OCCCCc2nn[nH]n2)ccc(C(C)=O)c1O	4.0%	7.0%	?	3.4%	12.6µM*!
CCc1ccc(-n2nc(C)c3c(C(=O)Nc4cc(C)c(Cl)cc4OC)cc(C)nc32)cc1	/	-4.8%	/	3.8%	/
CCOC(=O)C1=C(c2ccccc2)NC(=S)NC1c1ccc(C)c([N+](=O)[O-])c1 (centres undefined)	-11.5%	?	?	?	11.2µM*
COc1ccc(C(C(=O)Nc2ccc(C(C)C)cc2)N(C)C(=O)c2ccc(=O)[nH]c2)cc1 (centres undefined)	0.4%	-10.4%	17.8µM*	7.0%	-1.8%
Cn1cc(-c2nc3cncnc3n(CCN)c2=O)c2ccccc21	/	/	-14.7%	/	-9.4%
COCc1cc(C)nc2c1C(=O)NC(c1ccc(C)cc1)N2Cc1ccccc1 (centres undefined)	/	14.2%	/	4.6%	/
C=CCOc1c(Cl)cc(C(=S)N2CCCC2)cc1OCC	1.3%	?	12.6µM*	-26.2%	?
CCOc1ccc(-n2c(N)c(-c3nc4ccccc4n3C)c3nc4ccccc4nc32)cc1	-0.4%	4.7%	1µM*	25.9%	1.26µM*
COC(=O)c1ccc(NC(=O)CSc2n[nH]c(CC(C)C)n2)cc1	/	-8.6%	/	14.7%	/
CCCCC(CC)CCC(CC(C)C)OS(=O)(=O)O (centres undefined)	0.1%	/	17.0%	/	1.8%
CCc1ccccc1NC(=S)NC1CC2CCC(C1)N2Cc1ccco1 (centres undefined)	-4.5%	-1.5%	?	-3.6%	-6.1%
CCOC(=O)c1cc(-c2ccccc2)n(CCCC(=O)Nc2cccc(C)c2)c1C	/	?	/	0.8%	/
CO[C@@H]1COC(=O)CC=C[C@@H](C)[C@@H]2C=C[C@@H](O)[C@@H](COC(=O)C/C=C\[C@H]1C)O2	/	/	30.2%[10 µM]	/	-3.0%[10 µM]
SMILES	GLP-1R agonist	GLP-1R inv ag	RORg inh	GLP1R cytotox	VP16 counter
CN(C)CC/C=C1/c2ccccc2CS(=O)(=O)c2ccccc21	6.0%	7.5%	/	-8.0%	/
CC(C)(C)CC(=O)NC(=S)NCc1ccco1	-0.5%	?	4.47µM*	-21.7%	?
Cc1ccc(S(=O)(=O)Nc2ccc(O)c(Sc3ncn[nH]3)c2)cc1	1.6%	-6.7%	-1.9%	-7.3%	5.7%
CN1CCN(c2ccnc(-c3ccccc3C(F)(F)F)n2)CC1	/	/	-5.6%	/	-3.7%
COc1ccc(-n2c(=S)[nH]c3cc(C(=O)Nc4ccc(C)c(F)c4)ccc3c2=O)c(OC)c1	-2.4%	7.08µM*	5.01µM*	-4.3%	12.6µM*
Cc1ccc(C(=O)NC2(C(F)(F)F)N=C(c3ccccc3)N(C3CCCCC3)C2=O)cc1 (centres undefined)	-2.2%	?	/	-4.5%	/
CC(=O)Nc1ccccc1/C=C/c1ccc2c(C)cc(C)c(O)c2n1	-4.1%	0.3%	7.94µM*	-0.9%	7.94µM*
CCc1ccc2oc(-c3ccc(OC)cc3)cc(=Nc3c(C)n(C)n(-c4ccccc4)c3=O)c2c1	-3.9%	10µM*	?	-11.2%	?
COc1ccccc1CN=Cc1[nH]c2ccc(Br)c(Cl)c2c1O	7.5%	9.2%	-100.8%	-16.8%	11.2µM*
COc1ccc(OC)c(NC(=O)c2cn(CC(C)C)c(=O)c3cc(OC)c(OC)cc23)c1	3.5%	-3.8%	/	-5.4%	/
CC(C)c1ccc(OCC(=O)NNC(=S)NC(=O)c2ccco2)c(Br)c1	2.3%	?	6.31µM*	1.8%	6.31µM*
CCOc1ccc(C2c3[nH]c4ccccc4c3CCN2C(=O)CCC2CCCC2)cc1 (centres undefined)	/	1.26µM*	/	0.7%	/
CCOC(=O)c1c(NC(=S)NCCc2ccccc2)sc2c1CC(C(C)C)OC2 (centres undefined)	-22.2%	-2.4%	2.51µM*	-14.9%	1.26µM*
O=C(CCCn1c(=S)[nH]c2ccc(Br)cc2c1=O)N1CCN(c2ccccn2)CC1	16.0%	-22.6%	7.08µM*	-17.0%	?
O=C(c1cc2ccc3cccnc3c2[nH]1)N1CCN(c2ccc(Cl)cc2)CC1	/	-0.7%	/	5.3%	/
O=C(N/N=C/c1ccc(Sc2nc3ccccc3[nH]2)o1)c1ccncc1	0.1%	0.3%	0.3%	-9.5%	0.2%
Fc1ccccc1NC(=S)Nc1ccc(Br)cc1	-15.4%	-26.7%	11.2µM*	?	?
Cc1ccc(N=Nc2c(C)[nH]n(-c3ccccc3)c2=O)cc1Br	6.0%	11.8%	-1.0%	-0.1%	?
CC(=O)C1=C(O)C=C2Oc3c(C(C)=O)c(O)c(C)c(O)c3C2(C)C1=O (centres undefined)	/	/	12.5%	/	5.6%
COc1ccc2oc(=O)c(-c3nc4ccccc4o3)cc2c1	-7.2%	58.9%	3.8%	109.1%	1.7%
COc1ccc(-n2c(=S)[nH]c3cc(C(=O)Nc4cc(C(N)=O)ccc4OC)ccc3c2=O)c(OC)c1	0.0%	-13.1%	-56.3%	6.6%	-2.8%

From PubChem
